Bioassay records as filed in PubChem BioAssay.
Compounds with a hit are over-represented: about 7.5% of the library has one in this group of screens.
FLuc modulator – counter-screen for miR-21 project: firefly luciferase inhibitors or activators; P08659; purified FLuc, Km substrates, luminescence inhibition; Potency, µM (series often up to 57.5 µM), inactives show at the highest dose activity change, negative = inhibition, hits mostly inhibitors; hit rate 6.9% among 360,000;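 also: plate controls were vehicle for no effect and reference inhibitor for full effect; nearly all actives have a fitted effect of over 55% in size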
Target sequence (P08659 whole entry, looked up): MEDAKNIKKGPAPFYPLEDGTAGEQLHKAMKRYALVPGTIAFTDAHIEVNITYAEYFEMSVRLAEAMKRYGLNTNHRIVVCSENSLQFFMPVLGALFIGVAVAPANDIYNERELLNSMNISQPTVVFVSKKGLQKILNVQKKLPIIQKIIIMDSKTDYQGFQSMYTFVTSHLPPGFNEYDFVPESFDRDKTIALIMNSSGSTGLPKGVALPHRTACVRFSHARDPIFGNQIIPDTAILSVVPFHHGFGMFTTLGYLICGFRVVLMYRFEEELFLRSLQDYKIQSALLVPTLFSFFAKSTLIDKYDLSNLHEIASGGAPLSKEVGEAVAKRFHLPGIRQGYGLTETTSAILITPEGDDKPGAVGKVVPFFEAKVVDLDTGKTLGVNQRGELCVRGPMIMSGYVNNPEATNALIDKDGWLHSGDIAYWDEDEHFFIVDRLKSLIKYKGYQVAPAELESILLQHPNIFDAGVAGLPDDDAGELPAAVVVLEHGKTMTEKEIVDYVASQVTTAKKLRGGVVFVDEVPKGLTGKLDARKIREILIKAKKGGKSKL
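Purified P. pyralis luciferase, 10 nM final, with Km-level 10 uM D-luciferin and 10 uM ATP in 50 mM Tris acetate pH 7.5, 10 mM Mg acetate, 0.01% Tween-20, 0.05% BSA; 6-point qHTS titration about 60 µM downward; luminescence read.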
SMN2 splice up – SMN2 splice variant enhancement | AID 1458 | Potency, µM (doses to about 46.1 µM), for the others: at the top dose activity change, positive = activation, hits mostly activators | HEK293 SMN2-luciferase splicing reporter, luminescence, 30-36 h | hit rate 2.8% among 210,000; also: % of control where 0% means no effect; nearly all actives have a fitted effect of over 55% in size
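HEK293 cells carry an SMN2 […]–luciferase reporter in which exon 7 inclusion puts luciferase in frame. Cells were plated 10-12 h before compound addition, then incubated 30-36 h at 37C. ONE-Glo luminescence was read; sodium butyrate at 4.5 mM final served as control.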
NPC1 promoter act – activates the NPC1 promoter | Huh7 NPC1 promoter luciferase reporter, 24 h | Potency, µM (titrated, usually from 9.22 µM), for the others: at the highest dose activation, usual class: activators | hit rate 2.4% among 320,000 | AID 485313; also: % of control where 0% means no effect; nearly all actives have a fitted effect of over 60% in size
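Cells: Huh7 expressing luciferase under the NPC1 promoter, 1500/well. Seeded 2 h, compound added, incubated 24 h at 37 °C. Luciferase reagent, 10 min ambient, then luminescence.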
Luc counter – Kinase-Glo luciferase inhibition (counter-screen). Kinase-Glo luciferase, ATP luminescence, 8 min. hit rate 0.28% among 200,000. Potency, µM (top dose mostly 38.3 µM), without a hit: at the top dose activity change, negative = inhibition, usual class: inhibitors. Q27757. AID 1379; also: % is scaled to controls: 0 for no effect and ±100 for the full control effect; nearly all actives have a fitted effect of over 60% in size
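Compounds were added to a substrate mix at pH 7.2 (50 mM imidazole, 10 uM ATP, within the enzyme's linear range), followed by Kinase-Glo detection reagent; luminescence was measured after 8 minutes at ambient temperature.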
ELG1 genotox – inducers of genotoxicity in HEK293T ELG1-luciferase cells. AID 504466. hit rate 1.3% among 330,000. Potency, µM (top dose mostly 46 µM), for the others: at the highest dose activity change, positive = activation, most hits filed as activators. HEK293T ELG1-luciferase reporter, luminescence, 16 h; also: % of control where 0% means no effect; nearly all actives have a fitted effect of over 60% in size
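DMSO vehicle served as control against compound-treated ELG1-luciferase HEK293T cells; exposure lasted 16 hr at 37 °C and 5% CO2, followed by ONE-Glo luminescence detection after 30 min.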
Rab9 prom act – activates the Rab9 promoter; hit rate 2.8% among 320,000; Huh7 Rab9 promoter-luciferase reporter, luminescence, 24 h; Potency, µM (doses to about 9.22 µM), for inactives: at the highest dose activation, negative = inhibition, actives largely listed as activators; AID 485297; also: % of control where 0% means no effect; nearly all actives have a fitted effect of over 60% in size
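Quantitative HTS format; Huh7 Rab9-luciferase reporter cells (1500/well) receive compound 2 h post-plating, incubate 24 h at 37 °C, then get luciferase reagent for 10 min before luminescence reading.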
The depositor's hits bear a star; ? = inconclusive; . = no result shown; [ ] = remark or other dose. Calls follow the shape of the dose curve; as a rule, active = well fitted curve in the direction sought with a large enough effect; inconclusive = small, poorly fitted or top-dose-only effect, or another doubt; inactive = no such curve, though single readings can be large; an effect the other way counts as inactive or inconclusive. Potency is read from the fitted curve at half-maximal effect.

SMILES | FLuc modulator | SMN2 splice up | NPC1 promoter act | Luc counter | ELG1 genotox | Rab9 prom act
CCOc1ccc(C(=O)c2cn(CC(=O)Nc3ccc(F)cc3)c3cc4c(cc3c2=O)OCO4)cc1 | -6.8% | -0.9% | . | . | . | .
COC(=O)c1ccc(CC(=O)c2nc3ccccc3s2)cc1 | 3.01µM* | 0.9%[1.84 µM] | ? | -9.4% | ? | 2.82µM*
O=c1/c(=C/c2ccc(O)c([N+](=O)[O-])c2)sc2nc3ccccc3n12 | 6.75µM* | -20.0% | 26.1% | -6.6% | 12.1% | 2.9%
CN1C(=O)/C(=C/c2ccc(C(=O)Nc3ccc(O)cc3C(=O)O)cc2)SC1=S | 21.3µM* | . | 2.6% | . | -0.4% | 2.0%
CC(C)Oc1ccc(CNC(=O)c2ccc3c(c2)nc2n3CCCCC2)cc1 | 9.53µM* | . | . | . | . | .
CCS(=O)(=O)N1CCC2(CC1)OC(=O)C(C)=C2C(=O)NCc1ccc(OC)c(OC)c1 | 2.5% | . | . | . | . | .
Clc1ccc(C2=Nc3cc(Cl)ccc3OC2)cc1 | 7.57µM* | ? | ? | -0.6% | ? | ?
Oc1ccc2ccccc2c1N=Nc1ccc(F)cc1 | -19.8% | . | 28.4% | . | -0.5% | 12.1%
Cc1n[nH]c(C)c1S(=O)(=O)N1CCCC(C(=O)Nc2ccc(Cl)cc2)C1 (stereo not drawn) | -7.3% | -55.8% | . | . | . | .
CC1CCN(CCCNC(=O)c2cc3sccc3n2C)CC1 | -2.5% | . | -0.1% | . | 2.6% | -7.5%
COc1cc(/C=C(\C#N)C(=O)NCC2CCCO2)ccc1OC(C)C (stereo not drawn) | ? | -9.5% | 2.6% | 1.8% | -0.8% | -1.4%
Cc1ccc(-n2nc(C(=O)N3CCN(c4cc(Cl)ccc4C)CC3)c3c4ccccc4n(C)c3c2=O)cc1 | 1.4% | -4.6% | . | . | . | .
Cc1cc(C)n(-c2ccc(C(=O)Nc3cccc(S(=O)(=O)N(C)C)c3)cc2)n1 | ? | -65.8% | -14.4% | 4.1% | -7.0% | -18.6%
CNc1ccc(/C=C(\C#N)c2ccccn2)cc1[N+](=O)[O-] | -18.9% | 10µM* | 2.82µM* | -3.1% | 10.3µM* | 1.26µM*
Cc1ccc2cccc(NC(=O)c3ccc(-c4cccc([N+](=O)[O-])c4)o3)c2n1 | -4.7% | 3.0% | . | . | . | .
COc1ccc(CCNc2nc(-c3cccnc3)cs2)cc1OC | 12µM* | -33.2% | 2.1% | -1.3% | -10.3% | 3.2%
Cc1cc(=O)n2cc(-c3ccccc3)nc2[nH]1 | 12µM* | . | 25.6% | -3.2% | 11.6% | 23.2%
Cc1ccc(-n2[nH]c(C)c(C=Nc3ccc(S(=O)(=O)Nc4nccs4)cc3)c2=O)cc1C | 19µM* | 28.0% | -1.4% | -26.1% | 9.4% | -0.5%
CCOc1ccc(NC(=O)C2Cc3ccccc3N2C(=O)c2ccccc2)cc1 (stereo not drawn) | 0.2% | . | . | . | . | .
CCCCC(=O)Nc1cccc(OCc2cc(=O)n3ccccc3n2)c1 | -9.1% | . | . | . | . | .
CCc1ccc(NC(=O)CCc2c(C)nn(-c3ccc(N4CCCCC4)nn3)c2C)cc1 | 12µM* | . | ? | . | 13.4% | ?
O=C(c1cc(-c2ccc(F)cc2)on1)N1CCCc2ccccc21 | 10.7µM* | ? | 22.1% | 0.0% | ? | ?
O=c1cc(CSc2ncn[nH]2)[nH]c2c(Cl)cccc12 | -12.6% | . | . | . | . | .
Cc1ccc(-c2nc3[nH]c(=O)cc(NC(=O)c4cccs4)n3n2)cc1 | 13.5µM* | . | -16.6% | . | -0.9% | -6.3%
COc1ccc(Br)cc1Cn1nnc(C(=O)Nc2ccc3c(c2)OCCO3)c1N | ? | . | 0.4% | . | -6.6% | -1.7%
O=C(N/N=C/c1cccs1)c1ccc(NC(=O)c2ccccc2Cl)cc1 | -3.9% | . | 1.0% | . | -2.7% | -2.2%
CCCN1C(=O)c2cc(C(=O)NC3CCCCCC3)ccc2C1O (stereo not drawn) | 13.5µM* | 10µM* | 2µM* | 1.5% | 9.2µM* | 2.24µM*
C/C(=N\Nc1ccc(C(=O)O)cc1)c1ccc(Cl)s1 | 0.953µM* | . | 0.398µM* | . | 8.4% | 0.282µM*
COc1cc(-c2noc(-c3ccc(N(C)C)c([N+](=O)[O-])c3)n2)cc(OC)c1OC | 15.1µM* | . | . | . | . | .
